From PubChem BioAssay AID2253 (Southern Research Specialized Biocontainment Screening …, 2010)
Out of some 2,200 compounds screened, about 1,300 (59%) were called active. No rule for the calls is given here. The set was probably picked from earlier hits. Not all results are given here. Entries with a potency or affinity are not part of this list.

Assay: THP-1 cell cytotoxicity, dose response, cytotoxicity control for Salmonella PhoP regulon inhibitors, S. typhimurium screen hits (AID 2253)
Settings: THP-1 viability, CellTiter-Glo luminescence, 72 h; series mostly up to 50 µM

Row | SMILES | outcome
1 | CCn1c(CNC(=O)c2cccc(C)c2)nc2ccccc21 | inactive
2 | Cc1ccc(C)n1-c1cc([N+](=O)[O-])ccc1-n1ccnc1 | inactive
3 | Nc1c(-c2ccccc2)cnn1-c1cccc([N+](=O)[O-])c1 | inactive
4 | CCOC(=O)c1c(NC(=O)Nc2ccc(C)cc2)sc2c1CCN(C)C2 | inactive
5 | NC(=O)c1c(NC(=O)CN2C(=O)CCC2=O)sc2c1CCCCC2 | inactive
6 | CC(C)(C)C1CCc2c(sc(NC(=O)c3cccs3)c2C(=O)N2CCCCC2)C1 (stereo not given) | inactive
7 | C=CCN=C(NC#N)SCc1ccccc1Cl | inactive
8 | O=c1cc(-c2ccc([N+](=O)[O-])cc2)nc2cc(-c3ccc(Cl)cc3)[nH]n12 | inactive
9 | Cc1ccc(C(=O)Oc2cccc(NC(=O)c3cccs3)c2)cc1S(=O)(=O)N1CCOCC1 | inactive
10 | N#Cc1ccc(COC(=O)c2ccc3c(=O)[nH]c(CN4CCOCC4)nc3c2)cc1 | inactive
11 | CC(C)Cc1oc(C(=O)O)cc1CN1CCOCC1 | inactive
12 | COC(=O)c1ccc2c(=O)n(CCN3CCOCC3)c(SCC(=O)C(C)(C)C)nc2c1 | inactive
13 | COc1ccc(CN2CCOCC2)cc1Br | inactive
14 | CCOC(=O)c1c(C)[nH]c(C)c1C(=O)COC(=O)/C=C/c1cccc(F)c1 | inactive
15 | Cc1ccc(OCC(=O)N2CCN(S(=O)(=O)c3ccccc3)CC2)c([N+](=O)[O-])n1 | inactive
16 | CCOC(=O)C(/C=C(\C#N)C(=O)OCC)=C(/N)N1CCN(c2c(C)cccc2C)CC1 | inactive
17 | Cc1ccccc1NC(=S)N(CCCN1CCOCC1)Cc1ccccn1 | inactive
18 | Brc1ccc2nc3c(n2c1)CCCC3 | inactive
19 | CCCCn1c(NCCO)nc2ccccc21 | inactive
20 | Nc1ccc(C(=O)OCc2nc3ccccc3[nH]2)cc1 | inactive
21 | COc1c(F)c(F)cc2c(=O)c(C(=O)O)cn(C3CC3)c12 | inactive
22 | O=C(Cn1nc(C(F)(F)F)c2c1CCCCC2)N1CCOCC1 | inactive
23 | CCCNC(=O)COC(=O)CCC(=O)c1ccc(F)cc1 | inactive
24 | O=C(c1cc2ncc(Br)cn2n1)N1CCOCC1 | inactive
25 | C(=N\N1CCN(C2c3ccccc3-c3ccccc32)CC1)/c1cccs1 | inactive
26 | CCn1cc(C(=O)O)c(=O)c2cnc(N3CCN(C(=S)NC(=O)c4ccc(Cl)cc4)CC3)nc21 | inactive
27 | CCOc1ccc(-c2noc(CCCC(N)=O)n2)cc1OC | inactive
28 | COc1c(N2C[C@@H]3CCCN[C@@H]3C2)c(F)cc2c(=O)c(C(=O)O)cn(C3CC3)c12 | inactive

Row | SMILES | outcome
29 | N/C(=N\OC(=O)Cc1ccc(Cl)cc1)c1cccnc1 | inactive
30 | COc1cccc(N=Cc2c[nH][nH]c2=O)c1 | inactive
31 | Cc1cc2ncn(C3CC(=O)N(Cc4ccc(N5CCCC5=O)cc4)C3=O)c2cc1C (stereo not given) | inactive
32 | CC(NC(=O)C1(C)CC1(Br)Br)C(C)(C)C (stereo not given) | inactive
33 | CN1/C(=C/C2CC(=O)N(c3cccc4ccccc34)C2=O)C(C)(C)c2ccccc21 (stereo not given) | inactive
34 | O=C(OCCN1C(=O)c2ccccc2C1=O)c1ccc(S(=O)(=O)N2CCCCCC2)cc1 | inactive
35 | Cc1ccc(NC(=O)CCN2CCc3ccccc3C2)cc1 | inactive
36 | CCCCCC(=O)Nc1ccc2ccccc2c1 | inactive
37 | C/C(=N\NC(=O)c1c(Cl)c(C)nn1C)c1cccc(NC(=O)COc2ccc(Cl)cc2)c1 | inactive
38 | O=S(=O)(NCc1ccccc1)c1cccc(S(=O)(=O)N2CCOCC2)c1 | inactive
39 | O=C(Nc1ccc2oc(-c3ccc(Cl)c(Cl)c3)nc2c1)c1ncn[nH]1 | inactive
40 | Nc1nc(N)nc(-c2ccccc2)n1 | inactive
41 | Nc1cc(N)cc(-c2nc3ccccc3[nH]2)c1 | inactive
42 | O=C(O)CCc1nn2c3ccccc3n(CCN3CCCCC3)c2nc1=O | inactive
43 | C=CCn1c(SCCOc2ccc(OC)cc2)nnc1C(C)NC(=O)c1ccc(OC)cc1 (stereo not given) | inactive
44 | COc1ccc(OCCSc2nnc(-c3ccc(OC)cc3)n2N)cc1 | inactive
45 | COC(=O)c1ccc(COC(=O)c2ccccn2)cc1 | inactive
46 | CC(O)c1ccc(OCCN(C)c2ccccn2)cc1 (stereo not given) | inactive
47 | Cc1ccc(-n2ncc3c(N4CCN(c5ccccc5)CC4)ncnc32)c(C)c1 | inactive
48 | COc1cc(NC(=O)CSc2nnnn2Cc2ccc3c(c2)OCO3)cc(OC)c1 | inactive
49 | c1ccc(-c2cnn3nnnc3n2)cc1 | inactive
50 | CCc1c(C)c2cc(Cl)c(O)c(CN(C)C)c2oc1=O | inactive
51 | O=C(CCN1C(=O)c2ccccc2S1(=O)=O)Nc1ccc2c(c1)OCCO2 | inactive
52 | CC(=O)c1c(N2CCN(C(=O)C3CCCO3)CC2)nc(=S)n(-c2ccccc2)c1C (stereo not given) | inactive
53 | O=C(Nc1ccc(F)cc1)c1ccccc1F | inactive
54 | COc1ccc(CCNC(=O)c2ccc(CN3CCOCC3)cc2)cc1 | inactive
55 | O=C(CCN1C(=O)COc2ccccc21)NCCN1CCOCC1 | inactive
